Laboratory results: PubChem BioAssay (Tox21)
Where “and” joins values, the source holds several entries; their conditions need not be identical. Equal values may be shown once. Results filed as inconclusive are left out. Entries that show only a call come without a potency. A structure can be active in one record and inactive in another. Calls of active or inactive are those of the source. Calls follow the shape of the dose curve; as a rule, active = well fitted activation curve with a large enough effect in the repeat runs; inconclusive = weak or mixed curves; inactive = flat fitted curve, though single readings scatter.

Experiment: A CellTox Green Cytotoxicity Assay to monitor cytotoxicity in HepG2 cells - 8 hour (AID 1224890); also: nearly all actives have a fitted effect of over 45% in size
Settings: CellTox Green fluorescence; series mostly up to 76.8 µM
Description: National Center for Advancing Translational Sciences [NCATS]
NIH Chemical Genomics Center [NCGC]
U.S. Environmental Protection Agency [EPA]
National Institutes of Environmental Health Sciences [NIEHS]
National Toxicology Program [NTP]
Cell-based models are critical for drug discovery. Determining the natural cytotoxic effects resulting from test compounds is an essential research activity. A CellTox Green Cytotoxicity Assay to monitor cytotoxicity in real time of continues cell culture during 40 hours of the compound treatment was used to screen Tox21 10K library compounds in HepG2 cells. CellTox Green Cytotoxicity Assay is a nonlytic, homogeneous, biofluorescent method to measure cytotoxicity in cell culture after experimental manipulation. The assay system uses a proprietary asymmetric cyanine dye that is excluded from viable cells but preferentially stains the dead cell's DNA. […] Viable cells produce no appreciable increases in fluorescence. Therefore, the fluorescence signal produced by the binding interaction with dead cell DNA is proportional to cytotoxicity.
The mixture of HepG2 cell suspension and reagents were dispensed at 600cells/6 ul/well in 1536-well tissue culture treated black solid bottom plates using a Multidrop dispenser. After the assay plates were incubated at a 37 C/5% CO2 incubator for 5 hours, 23 nL of compounds dissolved in DMSO, positive and negative controls was transferred to the assay plate by a pintool work station. The plates were incubated at 37 C for 40 hours. The fluorescence intensity were measured at 0h, 8h, 16h, 24h, 32h and 40h time points using ViewLux plate reader during compound treatment.
Potency is read from the fitted curve at half-maximal effect.

SMILES	Potency
O=C(O)c1ccccn1	inactive
CC(C)OC(=O)Nc1ccccc1	inactive
COC(=O)c1ccccc1N	inactive
NCCc1ccc(O)cc1	inactive
OCCN(CCO)CCO	inactive
CC(Br)C(=O)O (stereo not given)	inactive
O=c1[nH]c(=O)[nH]c(=O)[nH]1	inactive
CON(C)C(=O)Nc1ccc(Cl)c(Cl)c1	inactive
CC(C)=C[C@@H]1[C@@H](C(=O)OCc2coc(Cc3ccccc3)c2)C1(C)C	inactive
Cc1cc(Cl)ccc1O	inactive
CN1C(=O)CN=C(c2ccccc2)c2cc(Cl)ccc21	inactive
CCOP(=S)(OCC)Oc1cnc2ccccc2n1	inactive
CNC(=O)Oc1ccccc1OC(C)C	inactive
[N-]=[N+]=[N-]	inactive
CCc1cccc(C)c1N(C(=O)CCl)C(C)COC (stereo not given)	inactive
C=CCO	inactive and 27.5 µM (active)
CCCC1COC(Cn2cncn2)(c2ccc(Cl)cc2Cl)O1 (stereo not given)	inactive
COC(=O)NS(=O)(=O)c1ccc(N)cc1	inactive
CC1OC(C)OC(C)O1 (stereo not given)	inactive
O=[N+]([O-])c1ccccc1	inactive

SMILES	Potency
Clc1ccccc1Cl	inactive
Cc1cc(-c2cc(C)c(N)c(C)c2)cc(C)c1N	inactive
COP(N)(=O)SC (stereo not given)	inactive
CC(C)OC(=O)Nc1cccc(Cl)c1	inactive
COC(=O)c1ccccc1C(=O)OC	inactive
CC(C)C#N	inactive
ClCc1cccnc1	inactive
C1CC2OC2CC1C1CO1 (stereo not given)	inactive
COc1ccc2c3c1O[C@H]1[C@@H](O)C=C[C@H]4[C@@H](C2)N(C)CC[C@@]341	inactive
O=c1[nH]c2ccccc2c(=O)o1	inactive
CC(Oc1ccc(Cl)cc1Cl)C(=O)O (stereo not given)	inactive
CCCCCCCCCl	inactive
[O-][Cl+2]([O-])O	inactive
O=NN1CCCCCCC1	inactive
CC1C=[C-]C=C1.[C-]#[O+].[C-]#[O+].[C-]#[O+].[Mn]	inactive
CC(C)C1(C)N=C(c2nc3ccccc3cc2C(=O)O)NC1=O (stereo not given)	inactive
O=S(=O)(c1ccc(O)cc1)c1ccc(O)cc1	inactive
CCCCN(CC)C(=O)SCCC	inactive
CCN(CC)CCO	inactive
CN(C)CCO	inactive
